Tests used:
[1] = test system: Human papillomavirus type 1a protein E7 (residues 44-93); assay: HPV1a E7 fragment binders on microarrays, primary screen, biochemical, small-molecule microarray, residues 44-93, 635 nm fluorescence (AID 1108); settings: small-molecule microarray binding, fluorescence 635 nm; higher = more signal;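 further: E7 fragment applied at 1 µg/mL in TBST for 1 h at 4 C; score combines spot fluorescence with its signal to noise ratio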
[2] = modulators of HCV replicon luciferase signal, primary screen, HCV replication inhibitor project, Huh7 cells, luciferase reporter (AID 1109); settings: 48 h, higher = more signal;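 further: huh7 hepatoma cells harbouring a luciferase neomycin HCV replicon reporter; luciferase luminescence as measure of HCV replicon replication; test concentration not given here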
[3] = biological target: Left-right determination factor 2 (Homo sapiens) (UniProt O00292); assay: LEFTY2 binders on small-molecule microarrays, primary screen, biochemical, small-molecule microarray, 635 nm fluorescence scan (AID 1110); settings: LEFTY2 binding, higher = more signal
[4] = biological target: Calmodulin-1 (Homo sapiens) (UniProt P0DP23); assay: CALM1 binders on microarrays, EGTA buffer, profiling panel, biochemical, small-molecule microarray, Cy5-labelled CALM1 (AID 1111); settings: Cy5-CALM1 binding fluorescence, higher = more signal;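 further: labelled calmodulin applied in Tris saline Tween buffer holding calcium plus EGTA and DTT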
[5] = biological target: Calmodulin-1 (Homo sapiens) (UniProt P0DP23); assay: calcium-bound CALM1 binders on microarrays, profiling panel, artefact control for SMM control-protein annotation, biochemical, small-molecule microarray, Cy5-labelled CALM1, plus calcium (AID 1112); settings: Cy5-CALM1 binding fluorescence, higher = more signal;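 further: score merges spot fluorescence with signal to noise from triplicate slides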
[6] = small-molecule microarray binders of probe aWnt5a, primary screen, biochemical, biotinylated probe, 635/667 nm fluorescence (AID 1113); settings: higher = more signal;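 further: score merges 667 nm fluorescence intensity with signal-to-noise per printed feature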
[7] = small-molecule microarray binders of probe aShh, primary screen, biochemical, biotinylated probe, 635/667 nm fluorescence (AID 1114); settings: higher = more signal;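 further: probe is biotin-labelled aShh protein from a stem cell growth factor screen; measures binding of labelled protein to compounds printed on the slide; score merges feature fluorescence at 667 nm with signal-to-noise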
[8] = small-molecule microarray binders of probe aNog, primary screen, biochemical, biotinylated probe, 635/667 nm fluorescence (AID 1115); settings: higher = more signal;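 further: probe is biotinylated aNog protein used at 0.15 µg/mL for 1 h at 4 C; z-score combines 667 nm fluorescence of each spot with its signal to noise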
[9] = biological target: Torsin-1A-interacting protein 1 (Homo sapiens) (UniProt Q5JTV8); assay: LAP1 binders from COS7 cell lysate, primary screen, small-molecule microarray, 635/667 nm fluorescence (AID 1116); settings: COS7-hLAP1 lysate binding, 635 nm fluorescence, higher = more signal
[10] = biological target: Alpha-bungarotoxin (Bungarus multicinctus) (UniProt P60615); assay: alpha-bungarotoxin binders on microarray, profiling panel, artefact control for SMM control protein annotation, biochemical, small-molecule microarray, Alexa647 label, 635/667 nm fluorescence (AID 1117); settings: alpha-BTX-A647 binding fluorescence, higher = more signal
Sequence of Alpha-bungarotoxin (Bungarus multicinctus) (P60615 whole entry, looked up): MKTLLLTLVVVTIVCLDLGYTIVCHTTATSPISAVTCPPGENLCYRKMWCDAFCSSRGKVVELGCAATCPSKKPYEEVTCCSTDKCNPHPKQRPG

Sequence of Left-right determination factor 2 (Homo sapiens) (O00292 whole entry, looked up): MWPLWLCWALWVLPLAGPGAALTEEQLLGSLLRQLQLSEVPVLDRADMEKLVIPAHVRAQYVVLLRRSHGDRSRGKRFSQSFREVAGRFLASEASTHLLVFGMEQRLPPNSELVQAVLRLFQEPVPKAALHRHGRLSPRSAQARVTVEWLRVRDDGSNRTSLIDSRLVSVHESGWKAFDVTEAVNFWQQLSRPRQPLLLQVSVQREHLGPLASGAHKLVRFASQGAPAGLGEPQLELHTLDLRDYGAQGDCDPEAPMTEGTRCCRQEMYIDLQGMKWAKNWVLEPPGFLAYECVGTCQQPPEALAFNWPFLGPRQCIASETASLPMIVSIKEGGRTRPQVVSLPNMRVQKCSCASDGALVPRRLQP
Sequence of Torsin-1A-interacting protein 1 (Homo sapiens) (Q5JTV8 whole entry, looked up): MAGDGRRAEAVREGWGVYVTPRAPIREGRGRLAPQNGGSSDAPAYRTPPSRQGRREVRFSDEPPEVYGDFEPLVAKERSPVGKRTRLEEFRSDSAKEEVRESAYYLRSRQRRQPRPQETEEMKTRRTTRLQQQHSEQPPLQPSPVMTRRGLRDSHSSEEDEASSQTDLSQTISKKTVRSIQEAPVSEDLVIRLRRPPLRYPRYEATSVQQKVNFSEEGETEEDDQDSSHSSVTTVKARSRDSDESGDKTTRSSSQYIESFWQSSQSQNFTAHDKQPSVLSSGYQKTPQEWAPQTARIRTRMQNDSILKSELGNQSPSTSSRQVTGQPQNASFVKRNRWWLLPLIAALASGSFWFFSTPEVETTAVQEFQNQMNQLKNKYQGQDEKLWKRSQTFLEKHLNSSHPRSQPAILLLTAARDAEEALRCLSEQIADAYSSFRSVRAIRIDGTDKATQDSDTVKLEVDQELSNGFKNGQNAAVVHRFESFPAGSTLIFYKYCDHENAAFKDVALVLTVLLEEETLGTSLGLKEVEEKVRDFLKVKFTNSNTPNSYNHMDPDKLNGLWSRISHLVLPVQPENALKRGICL

SMILES	composite z-score [1]	z-score [2]	composite z-score [3]	composite z-score [4]	composite z-score [5]	composite z-score [6]	composite z-score [7]	composite z-score [8]	composite z-score [9]	composite z-score [10]
[N-]=[N+]=Nc1ccccc1C[C@@]1(C(=O)NCC(O)CO)N=C(c2ccc(OCCCO)cc2)O[C@@H]1c1ccccc1N=[N+]=[N-] (stereo not given in full)	0.796	-3.13	-0.458	2.15	0.176	0.0586	0.348	-0.596	1.64	0.427
O=C1O[C@H](c2ccccc2)[C@H](c2ccccc2)N2[C@H]1[C@@H](C(=O)O)[C@]1(C(=O)Nc3ccc(C#CC4(O)CCCCCC4)cc31)[C@H]2c1ccccc1OCCO	1.11	-2.11	0.39	1.99	1.03	0.0839	0.459	0.938	0.727	1.95
COc1ccc(C(O)C2C=CC3C(=O)N(c4ccccc4)C(=O)C3N2Nc2ccccc2F)c2ccccc12 (stereo not given)	0.459	-0.673	0.903	2.6	0.994	0.416	0.425	1.26	1.28	2.12
CCCC[C@@H](O)C1=C(C)Cn2c(=O)n(-c3ccccc3)c(=O)n2[C@H]1CO	-0.867	0.384	0.0031	-0.737	-0.122	-0.117	-0.221	0.115	0.105	-0.409
COC(=O)C(CC#Cc1ccc2c(c1)[C@]1(C(=O)N2)[C@H](C(=O)N2CCN(c3ncccn3)CC2)[C@H]2C(=O)O[C@H](c3ccccc3)[C@H](c3ccccc3)N2[C@@H]1c1ccc(O)cc1)C(=O)OC	0.335	-1.66	0.813	2.18	1.36	0.436	0.87	1.16	2.45	2.29
CCCNC(=O)[C@@]1(Sc2ccc(C)cc2)CC(=O)N(Cc2cc(C(F)(F)F)cc(C(F)(F)F)c2)[C@@H]1c1ccc(CO)cc1	0.156	-1.83	-0.272	-0.159	0.441	-0.0944	-0.291	-0.164	0.443	0.0468
C=CCNC(=O)[C@H]1[C@@H]2C(=O)O[C@@H](c3ccccc3)[C@@H](c3ccccc3)N2[C@@H](c2ccc(OCCO)cc2)[C@]12C(=O)Nc1ccc(C#Cc3ccc(OC)cc3)cc12	1.02	-2.18	0.699	0.573	0.787	0.104	0.465	-0.403	1.1	1.71
C=CCNC(=O)[C@@H]1[C@H]2C(=O)O[C@H](c3ccccc3)[C@H](c3ccccc3)N2[C@H](c2ccc(O)cc2)[C@@]12C(=O)N(C(=O)OCCOC)c1ccc(C#CCC(C(=O)OC)C(=O)OC)cc12	1.39	-0.598	0.434	0.635	0.0394	-0.001	0.151	-0.1	1.42	1.11
COC(=O)c1ccc(OC)c(/C=C\CC(OC(=O)c2ccncc2)c2ccccc2)c1 (stereo not given)	-0.734	-1.91	0.684	-1.05	0.157	-0.101	-0.206	-0.183	0.187	2.12
COC(=O)c1c2oc(c1C(=O)OC)C(=O)N[C@H](Cc1ccccc1)Cn1cc(nn1)C1(CCCCC1)NC(=O)N[C@H](CO)CC2	-1.21	0.0733	-0.161	-0.311	-0.0933	-0.105	0.0639	0.0119	0.459	2.39
CN(C)CCCCNC(=O)[C@H]1C[C@H]2C(=O)N[C@@H](CCCCN(C)C)C(=O)N2[C@H]1c1ccc(O)cc1	-1.01	0.448	0.435	-0.362	-0.873	-0.128	-0.229	-0.0446	-0.178	0.457
COCCOC(=O)N1C(=O)[C@@]2(c3cc(C#CCCO)ccc31)[C@H](C(=O)N1CCN(c3ncccn3)CC1)[C@H]1C(=O)O[C@H](c3ccccc3)[C@H](c3ccccc3)N1[C@@H]2c1ccc(OCCO)cc1	1.46	-1.21	0.6	1.26	0.0318	0.0633	0.0469	0.234	0.867	1.95
O=C1N(Cc2ccccc2)c2ccccc2C[C@@]12N=C(c1ccc(OCCCO)cc1)O[C@H]2c1ccccc1	1.34	-3.11	-0.297	0.333	-0.458	-0.103	0.0948	0.576	0.176	0.849
CCOC(=O)C[C@H]1[C@H](OC(=O)c2ccc(-c3ccccc3)cc2)[C@@H](NC(=O)C2CCCCC2)c2cc(OCCCO)ccc2N1C(=O)Cc1ccc(OC)cc1	0.612	-1.57	0.4	1.07	0.881	-0.0523	-0.571	-0.638	0.527	0.333
COc1c(C)cc(-c2nc(-c3ccccc3)c3c(c2C)CO[Si]3(C(C)C)C(C)C)cc1C	0.0725	-0.77	0.513	0.0032	0.154	-0.0478	-0.0769	0.239	-0.0032	-0.0073
OCCCc1cc[n+](Cc2cc3c(cc2Br)OCO3)cc1	-0.945	1.05	-1.12	-1.81	0.172	-0.147	-0.207	-0.172	-0.81	-2.04
O=C/C=C/c1ccc(-c2ccccc2)cc1	-1.06	0.861	0.435	-0.501	-0.524	-0.129	-0.341	-0.739	-0.0833	0.27

SMILES	composite z-score [1]	z-score [2]	composite z-score [3]	composite z-score [4]	composite z-score [5]	composite z-score [6]	composite z-score [7]	composite z-score [8]	composite z-score [9]	composite z-score [10]
CC(C)(C)OC(=O)CC[C@]1(C(N)=O)N=C(c2ccc(OCCCO)cc2)O[C@H]1c1ccccc1N=[N+]=[N-]	0.97	0.697	-0.143	1.53	1.1	0.0371	0.232	0.886	0.791	1.43
COc1ccc(CCNC(=O)[C@@H]2c3ccccc3C(=O)N(Cc3cc(F)cc(C(F)(F)F)c3)[C@H]2c2ccc(CO)cc2)cc1	0.45	-0.989	0.262	1.05	0.197	0.0438	-0.314	1.86	1.59	0.715
C=CCN1C(=O)[C@@]2(O[C@@H](CCO)[C@H]([Si](C)(C)c3ccc(OC)cc3)[C@H]2C)c2cc(N3CCCCC3=O)ccc21	1.36	-3.29	0.264	0.721	0.519	-0.091	0.151	0.197	0.813	1.14
COC(=O)C[C@H]1O[C@]2(C(=O)N(C)c3ccccc32)[C@@H](C)[C@@H]1[Si](C)(C)c1ccccc1	0.623	-2.1	0.469	-0.0495	-0.401	-0.124	0.318	-0.0446	0.0282	0.586
CCOC(=O)C[C@H]1[C@H](OC(=O)c2ccc(-c3ccccc3)cc2)[C@@H](NC(=O)c2ccc(-c3ccccc3)cc2)c2cc(OCCCO)ccc2N1C(=O)c1ccccc1	1.01	-1.22	0.71	1.1	0.912	-0.0721	0.0278	0.412	0.322	1.14
CC1CC/C=C\[C@H]2OC34C=CCN(CCN5CCOCC5)C(=O)[C@H]3N(C(CO)C(C)C)C(=O)[C@@H]4C2C(=O)O1 (stereo not given in full)	0.0179	-0.278	-0.0839	-0.388	-1.05	-0.105	0.0469	-0.126	-0.46	-0.157
COc1ccc(C(=O)Nc2ccc(CN3C(=O)[C@]4(O[C@H](CC(=O)N(CCO)Cc5ccccc5)[C@@H]([Si](C)(C)c5ccc(OC)cc5)[C@@H]4C)c4ccccc43)cc2)cc1	1.37	-3.71	0.803	-0.0162	-0.46	0.0354	0.108	0.0326	0.811	0.543
CC(C)C[C@@H]1NC(=O)[C@@H]2C[C@H](C(=O)NCCCCCNC(=O)CS)[C@H](c3ccc(O)cc3)N2C1=O	1.37	2.04	0.104	1.18	0.194	-0.12	0.0637	-0.12	0.097	0.136
CC(C)C[C@H]1NC(=O)CNC(=O)[C@@]23C(=O)N[C@@H](Cc4ccccc4)C2[C@H](C)[C@@]2(C)O[C@H]2C3/C=C/C/C=C\CNC1=O (stereo not given in full)	0.0774	0.238	0.715	-0.322	-0.833	-0.169	-0.221	-0.0315	-0.0248	-0.188
C=CC[C@]1(C(=O)NCCN2CCOCC2)N=C(c2ccc(OCCCO)cc2)O[C@H]1c1ccccc1	1.35	-0.633	0.66	0.0631	-0.442	0.212	0.398	-0.103	1.24	0.429
O=C(NC1CC1)[C@@H]1c2ccccc2C(=O)N(C2CCCCC2)[C@H]1c1ccc(CO)cc1	0.178	-2.14	0.0863	0.576	0.109	-0.176	-0.321	-0.16	0.482	1.5
CCCCC=C[C@@H](NC(=O)C(C)(C)C)c1ccccc1	1.28	-3.07	0.466	0.815	0.113	0.0357	0.54	0.863	-0.334	0.82
C=CC[C@]1(C(N)=O)N=C(c2ccc(OCCCO)cc2)O[C@H]1c1ccccc1N=[N+]=[N-]	0.811	0.304	0.0562	0.85	0.0151	0.0317	0.0611	-0.153	1.29	1.71
O=C(O)C1=CC[C@H]2C(=O)N(c3ccccc3)C(=O)[C@@H]12	1.37	0.49	0.412	0.661	-0.388	0.155	0.369	0.883	0.769	0.955
O=C1C2C=CC(C(O)C3CCCCC3)N(Nc3ccccc3F)C2C(=O)N1c1ccccc1 (stereo not given)	1.45	-1.49	0.135	2.06	1	0.0993	-0.0054	-0.0116	1.27	2.4
COc1cccc(C)c1NC(=O)O[C@H]1[C@H](OC(=O)Nc2ccc3c(c2)OCO3)[C@H](OC(=O)Nc2ccc3c(c2)OCO3)[C@@H](OC)O[C@@H]1CO	1.47	-0.466	0.262	1.6	-0.406	0.122	0.715	0.351	0.305	1.57
CCCCN1CC=CC23O[C@@H]4/C=C\CCCOC(=O)C4[C@H]2C(=O)N(CCCCCCO)[C@@H]3C1=O (stereo not given in full)	0.528	0.284	-1.53	-1.12	-0.439	-0.152	0.0639	-0.346	3.21	-1.09
